Screens (PubChem)
sEH inh: soluble epoxide hydrolase (human) inhibition | P34913 | recombinant human sEH enzymatic activity assay | inhibition, % at 2 µM | 0.34% of 91,000 active | AID 707; in the data active = inhibition above about 80%
CYP2C9 inh: blocks human cytochrome P450 2C9; P11712; inhibition, % at 5 µM; 20% of 96,000 active; CYP2C9 Supersomes, luciferin-H conversion, luminescence;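 active = blocking of liver enzyme CYP2C9 beyond about 50% at 5 µM, limit read from the data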
CYP2C19 inhib: human CYP2C19 inhibition; P33261; CYP2C19 Supersomes, luciferin-H EGE luminescence, 30 min; inhibition, % at 5 µM; 21% of 96,000 active;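 active = CYP2C19 inhibition above a set limit at 5 µM in the primary screen, cut at about 50% in these data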;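 note: plate controls were negative control wells for no effect and 2.5 mM tranylcypromine positive control for full effect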
Target sequence (P33261 whole entry, looked up): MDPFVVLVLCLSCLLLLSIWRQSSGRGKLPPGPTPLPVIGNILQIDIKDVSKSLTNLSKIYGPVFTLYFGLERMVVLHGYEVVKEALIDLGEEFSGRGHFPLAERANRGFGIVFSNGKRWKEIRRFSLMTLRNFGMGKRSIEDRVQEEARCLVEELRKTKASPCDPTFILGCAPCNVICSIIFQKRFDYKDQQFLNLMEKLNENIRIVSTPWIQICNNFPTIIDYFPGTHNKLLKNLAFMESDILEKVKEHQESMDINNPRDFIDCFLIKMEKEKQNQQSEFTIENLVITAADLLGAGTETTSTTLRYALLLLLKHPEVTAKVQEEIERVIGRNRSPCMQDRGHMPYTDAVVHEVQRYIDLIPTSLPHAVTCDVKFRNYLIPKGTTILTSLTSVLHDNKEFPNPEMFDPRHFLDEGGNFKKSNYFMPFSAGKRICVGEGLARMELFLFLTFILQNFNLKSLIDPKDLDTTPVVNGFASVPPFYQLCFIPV
CYP2C19 act: activators of human cytochrome P450 2C19; recombinant CYP2C19, luciferin-H EGE luminescence; hits give high values; 0 = fully inhibited enzyme, 1 = untreated enzyme; activation factor at 5 µM; 96,000 tested, under 10 active;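 active = activation factor of at least 2 at 5 µM in the primary screen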;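 note: 0 = wells with 2.5 mM tranylcypromine and 1 = vehicle-only wells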
sEH act: increases human soluble epoxide hydrolase activity. purified human sEH enzymatic activity, activator screen. 0.04% of 91,000 active. AID 717. P34913. activation, % at 2 µM; in the data active = activation above about 37%
CYP2C9 activ: CYP2C9 (human) activation. recombinant CYP2C9, luciferin-H conversion, luminescence; hits give high values; factor 1 = untreated enzyme, 0 = blocked. 1.4% of 96,000 active. AID 1024. activation factor at 5 µM. P11712;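 active = activation factor of 2 or more for CYP2C9 at a 5 µM dose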;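 note: 0 = sulfaphenazole-blocked wells and 1 = vehicle-only wells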
* = called active by the depositor; / = no result given. The list is not random: actives were taken first. Their share in the collection is about 27%.

SMILES | sEH inh | CYP2C9 inh | CYP2C19 inhib | CYP2C19 act | sEH act | CYP2C9 activ
COC(=O)c1ccc(Oc2ccc(C(C)(C)C)cc2)c([N+](=O)[O-])c1 | -12 | 60* | 38 | 0.6 | 13 | 0.4
COC(=O)c1ccccc1NC(=O)COC(C)=O | 4 | -3 | 15 | 0.8 | -4 | 1
C(=C\c1cccc2ccccc12)/c1nnc(-c2cccs2)o1 | -22 | -35 | 10 | 0.9 | 22 | 1.4
Cc1ccc(Cl)cc1N1CCN(C(=O)CSc2nnc3n2C(C)(C)Cc2ccccc2-3)CC1 | -13 | / | / | / | 12 | /
COc1cc2cc(C(c3nnnn3C3CCCC3)N(C)C3CCCCC3)c(=O)[nH]c2cc1OC (stereo not drawn) | 1 | / | / | / | -1 | /
CC1CCc2nn(CC(=O)N3CCc4ccccc43)cc2C1 (stereo not drawn) | -6 | 23 | 26 | 0.7 | 4 | 0.8
O=C(C(Cc1ccc(Cl)cc1)NS(=O)(=O)c1ccccc1)N1CC[C@@]2(O)CCCC[C@H]2C1 (stereo partly drawn) | -4 | 88* | 70* | 0.3 | 8 | 0.1
CCCc1cc(C(=O)Nc2cccc(Cl)c2)no1 | / | 8 | 66* | 0.3 | / | 0.9
CCOC(=O)c1c(C)cccc1OCC(N)=O | 7 | / | / | / | -4 | /
O=C(CSc1nnc(CNC(=O)c2c(F)cccc2Cl)o1)Nc1ccccc1 | 4 | 2 | 2 | 1 | -3 | 1
CCOC(=O)c1ccccc1NC(=O)c1ccccc1SC | 7 | -64 | 14 | 0.9 | -7 | 1.6
O=C(NNC1=C(C(=O)C(F)(F)F)CCC1)c1cccc(Cl)c1 | -4 | 91* | 26 | 0.7 | 2 | 0.1
CCCC1C2C(=O)N(c3ccccc3)C(=O)C2ON1c1ccccc1 (stereo not drawn) | 9 | 55* | 56* | 0.4 | -8 | 0.4
O=C(NC1CCCCCC1)C1CCCN(S(=O)(=O)c2cccs2)C1 (stereo not drawn) | 70 | 77* | 1 | 1 | -69 | 0.2
CC1(c2ccc3c(c2)OCO3)NC(=O)N(CC(=O)Nc2ccc(N3CCOCC3)cc2)C1=O (stereo not drawn) | / | 59* | 20 | 0.8 | / | 0.4
Fc1ccc(-c2csc3ncnc(Nc4ccc(N5CCOCC5)cc4)c23)cc1 | 0 | 27 | 35 | 0.7 | -2 | 0.7
O=C(NCc1cccnc1)C1c2ccccc2C(=O)N1Cc1ccco1 (stereo not drawn) | -20 | 21 | 78* | 0.2 | 15 | 0.8
CCCCC(c1nnnn1CCOC)N1CCN(Cc2ccccc2)CC1 (stereo not drawn) | 6 | / | / | / | -6 | /
Cc1ccn2c(C(=O)CSc3ccc(Cl)cc3)c(C)nc2c1 | 2 | 45 | 12 | 0.9 | 0 | 0.5
Cc1ccc2c(c1)[nH]c1c(N3CCN(Cc4ccccc4)CC3)ncnc12 | -5 | 65* | 36 | 0.6 | 4 | 0.4
N#Cc1cccc(NC(=O)Nc2cccs2)c1 | 21 | 84* | 42 | 0.6 | -20 | 0.2
O=S(=O)(c1ccc(Cl)s1)N1CCN(c2ncccn2)CC1 | 29 | 43 | 24 | 0.8 | -26 | 0.6
COc1ccc(NC(=O)Cn2nnc(-c3ccccc3F)n2)cc1 | 3 | 14 | 16 | 0.8 | -2 | 0.9
Cc1ccc(CNc2ccc3c(c2)OCO3)c(C)c1 | 8 | 15 | 31 | 0.7 | -5 | 0.8
O=C(Cn1cnc2ccccc2c1=O)NC1CCCc2ccccc21 (stereo not drawn) | 50 | 4 | 0 | 1 | -51 | 1
SMILES | sEH inh | CYP2C9 inh | CYP2C19 inhib | CYP2C19 act | sEH act | CYP2C9 activ
NC(=O)C1CCCN(C(=O)Nc2cccc3ccccc23)C1 (stereo not drawn) | 0 | -13 | 0 | 1 | 0 | 1.1
CC(C)(C)NC(=O)c1cccc(NC(=O)c2ccc(NC(=O)c3ccco3)cc2)c1 | 8 | 97* | 74* | 0.3 | -8 | 0
COC(=O)C(NC(=O)Nc1ccccc1OC)C(C)C (stereo not drawn) | 6 | 12 | 59* | 0.4 | -5 | 0.9
COc1ccc(NS(=O)(=O)c2ccc(SC)cc2)cc1 | -1 | 96* | 100* | 0 | 3 | 0
O=C(Nc1ccc(-c2noc(CCc3ccccc3)n2)cc1)c1ccco1 | / | 71* | 41 | 0.6 | / | 0.3
CCN(CC)S(=O)(=O)c1cccc(-c2nnc(SCCCC(=O)c3ccc(F)cc3)o2)c1 | 36 | 87* | 95* | 0 | -35 | 0.1
Cc1nnc(SCc2ccc(Cl)cc2Cl)[nH]c1=O | 5 | 80* | 11 | 0.9 | -7 | 0.2
O=C(CCCSc1nnc(SCCCC(=O)c2ccc(F)cc2)s1)c1ccc(F)cc1 | 0 | 76* | 56* | 0.4 | 3 | 0.2
CSc1nnc([C@H](C)NC(=O)OC(C)(C)C)o1 | 0 | 7 | 19 | 0.8 | 2 | 0.9
CCn1c(-c2ccccc2Cl)nn(CC(=O)Nc2ccccc2C)c1=S | 8 | -1 | 51* | 0.5 | -6 | 1
O=C(/C=C/c1cccs1)Nc1nc(-c2ccccc2)cs1 | 3 | 85* | 70* | 0.3 | -2 | 0.2
CCS(=O)(=O)NCc1ccc2[nH]c3c(c2c1)CCCC3 | -1 | 74* | 38 | 0.6 | 2 | 0.3
Cc1ccc(S(=O)(=O)NCCCN2CCOCC2)c(C)c1 | / | -56 | 64* | 0.4 | / | 1.6
N=c1nc(N)nc2n1NC(c1ccc(F)cc1)=CS2 | 5 | 17 | 13 | 0.9 | -2 | 0.8
CC(=O)c1ccc(OC(C)C)c(CSc2nc(O)cc(=O)[nH]2)c1 | 1 | 59* | -8 | 1.1 | -1 | 0.4
COc1ccc(NC(=O)CSc2nc3ccccc3c(=O)n2CCNC(C)=O)cc1 | -11 | 58* | 94* | 0.1 | 11 | 0.4
CSCC[C@H](NC(=O)OCc1ccccc1)C(=O)O | -15 | 39 | 2 | 1 | 16 | 0.6
N=C1C(c2ccccc2)=C(O)CN1c1ccccc1N1CCOCC1 | / | -9 | 8 | 0.9 | / | 1.1
O=C(CSc1ncnc2ccccc12)Nc1ccc2c(c1)OCO2 | / | 40 | 62* | 0.4 | / | 0.6
Cc1noc(C)c1S(=O)(=O)N(C)CC(=O)Nc1ccc(F)cc1 | 15 | 36 | 26 | 0.7 | -17 | 0.6
CCOC(=O)c1c(C)[nH]c(C(=O)COC(=O)c2ccccn2)c1C | 7 | 56* | 34 | 0.7 | -3 | 0.4
CCCCC(CCC(=O)Nc1nccs1)C(=O)O (stereo not drawn) | -2 | 2 | 7 | 0.9 | 4 | 1
N#Cc1c(NC(=O)CSc2nc(N)cc(=O)[nH]2)sc2c1CCCCCC2 | -2 | 30 | 58* | 0.4 | 2 | 0.7
CCOc1cc(C2C(C(=O)O)c3cc(OCC)c(OCC)cc3C(=O)N2C)ccc1O (stereo not drawn) | / | -19 | -15 | 1.2 | / | 1.2
CCOC(=O)C1=C(C)N(C)C(=O)NC1c1c(C)nn(-c2ccc(C)cc2)c1Cl (stereo not drawn) | 2 | 74* | 83* | 0.2 | 0 | 0.3
O=C(NC1CCCCC1)C(c1ccc2ncccc2c1)N(Cc1cccs1)C(=O)c1cccs1 (stereo not drawn) | -15 | 59* | 60* | 0.4 | 13 | 0.4
CCNC(=O)CN(c1ccc(Cl)cc1)S(=O)(=O)c1ccccc1 | -11 | 63* | 96* | 0 | 9 | 0.4
